PubChem BioAssay (NCATS)
Results filed as inconclusive are left out. The source made the active and inactive calls. The call rests on the fitted dose curve; in most records, active means well fitted inhibition curve with a large enough effect in the repeat runs; inconclusive means weak or mixed curves; inactive means no such curve, though single readings can be large or run the other way.

What follows are compounds tested against Cytochrome P450 2C9 (Homo sapiens) (UniProt P11712) (assay: Cytochrome P450 family 2 subfamily C member 9 (CYP2C9) small molecule antagonists: luciferase biochemical (cell-free) qHTS assay (AID 1645842; further: nearly all actives have a fitted effect of over 55% in size)). Details: P450-Glo CYP2C9 enzyme assay, luciferin luminescence; series mostly up to 57.4 µM.
Cytochrome P450 2C9 (Homo sapiens), sequence (P11712 whole entry, looked up): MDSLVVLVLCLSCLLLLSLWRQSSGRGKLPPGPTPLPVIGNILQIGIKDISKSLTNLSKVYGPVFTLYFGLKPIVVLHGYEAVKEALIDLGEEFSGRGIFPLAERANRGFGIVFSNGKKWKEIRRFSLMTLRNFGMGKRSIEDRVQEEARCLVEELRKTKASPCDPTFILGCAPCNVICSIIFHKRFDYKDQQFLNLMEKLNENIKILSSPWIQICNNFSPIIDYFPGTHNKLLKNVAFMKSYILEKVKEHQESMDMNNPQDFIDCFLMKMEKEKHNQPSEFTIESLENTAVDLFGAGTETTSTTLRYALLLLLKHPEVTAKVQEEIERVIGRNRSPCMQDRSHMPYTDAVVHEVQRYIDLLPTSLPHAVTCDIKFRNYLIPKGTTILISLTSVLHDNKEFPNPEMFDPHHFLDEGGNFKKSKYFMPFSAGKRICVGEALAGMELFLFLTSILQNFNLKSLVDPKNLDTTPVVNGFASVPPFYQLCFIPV
In short: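 P450-Glo CYP2C9 system: proluciferin substrate with enzyme in mix containing 0.4% BSA, 10 min at room temperature, then NADPH regeneration solution added and incubated 1 h at 37C. Detection reagent stopped reaction; luminescence read after 20 min as RLU.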
Potency means the concentration at half of the fitted maximal effect.

Row | SMILES | Potency
1 | Cc1cc(C)c2c(c1)C(N(Cc1cc(C(F)(F)F)cc(C(F)(F)F)c1)c1nnn(C)n1)CCCN2CC1CCC(C(=O)O)CC1 (stereo not given) | 10.7 µM (active)
2 | COc1ccc(S(=O)(=O)Nc2c(C)cc(C)cc2C)cc1 | 2.39 µM (active)
3 | CC(C)Nc1nc(Nc2ccccc2)nc(-c2ccccc2)n1 | 7.56 µM (active)
4 | O=C(NCc1ccc(OC(F)(F)F)cc1)C1c2c(F)cccc2C(=O)N1CCc1ccccn1 (stereo not given) | 3.79 µM (active)
5 | C=CCCN1CCC2(CC1)CN(C(=O)c1c(F)cccc1F)c1ccc(Cl)cc12 | 13.5 µM (active)
6 | CC1(S(=O)(=O)O)CC(=O)c2ccccc2C1=O (stereo not given) | 16.9 µM (active)
7 | Fc1ccc(-c2nc(-c3ccccc3F)[nH]c2-c2ccncc2)cc1 | 1.69 µM (active)
8 | O=C(O)c1cccc(-c2ccc(-c3cn(C(=O)N4CCCCC4Cc4ccccc4)nn3)cc2)c1 (stereo not given) | 8.49 µM (active)
9 | c1ccc(-c2cnn3cc(-c4ccc(OCCN5CCOCC5)cc4)cnc23)cc1 | 3.38 µM (active)
10 | Cn1ncc(Cl)c1-c1cc(C(=O)N[C@H](CN)Cc2cccc(F)c2)sc1Cl | 9.52 µM (active)
11 | Cn1c(CO)c(-c2ccccc2)c2cc([N+](=O)[O-])ccc21 | 19 µM (active)
12 | Nc1ncnc2c1c(-c1ccc(Cl)cc1)nn2-c1cccc(-c2cnnn2Cc2cccc(-c3ccccc3)c2)c1 | 0.536 µM (active)
13 | CC(C)(O)c1ccn2c(-c3ccc(F)c(-c4ccc(F)cc4C#N)c3)cnc2c1F | 0.756 µM (active)
14 | CCCn1cc2c(nc(NC(=O)Nc3ccc(OC)cc3)n3nc(-c4ccco4)nc23)n1 | 6.01 µM (active)
15 | O=C(NCC(=O)N1CCCC1)Nc1ccc2cnccc2c1 | inactive
16 | O=C1C(c2[nH]c3ccc(S(=O)(=O)O)cc3c2O)=Nc2ccc(S(=O)(=O)O)cc21 | inactive
17 | CC(=O)Nc1cccc(Nc2ncnc(N3CCC(OCc4ccc(OC(F)(F)F)cc4)CC3)n2)c1C | 13.5 µM (active)
18 | Cc1c(Cl)cccc1S(=O)(=O)Nc1nc(NCCc2ccccc2)nc2c1CN(Cc1ccccc1)CC2 | 6.01 µM (active)
19 | CCn1c(=O)n([C@H]2CCCN(c3nccc(-c4cc5ccccc5o4)n3)C2)c2ccccc21 | 1.69 µM (active)
20 | CN(C)S(=O)(=O)c1ccc(NC(=S)N2CCC(C(O)(c3ccccc3)c3ccccc3)CC2)cc1 | 2.68 µM (active)

Row | SMILES | Potency
21 | COc1ccc(OC)c(-c2ccc(NC(=O)c3ccncc3F)cc2)c1 | 1.51 µM (active)
22 | CCC(=O)Oc1ccc2c(c1)CC[C@@H]1[C@@H]2CC[C@]2(C)[C@@H](OC(=O)CC)CC[C@@H]12 | 15.1 µM (active)
23 | Cc1ccc(N2CCN(S(=O)(=O)N3CCCCC3)CC2)c(C)c1 | 0.849 µM (active)
24 | CN1CC(O)c2cc(N=NC(N)=O)c(O)cc21 (stereo not given) | inactive
25 | Cc1ccnc(NC(=O)C(C)c2cccc(C(=O)c3ccccc3)c2)c1 (stereo not given) | 10.7 µM (active)
26 | COc1ccc(CN2CCN(C(=O)CCNC(=O)c3ccc(C(C)(C)C)cc3)CC2)cc1 | 8.49 µM (active)
27 | O=C(OCCO)c1ccccc1O | inactive
28 | O=C(Nc1ccccc1C(=O)Nc1ccc(CCO)cc1)c1ccc([N+](=O)[O-])cc1 | inactive
29 | CC(C)(C)c1ccc(NC(=O)N2CCN(c3ncccc3Cl)CC2)cc1 | 6.01 µM (active)
30 | O=P(O)(O)OC(CO)CO | inactive
31 | O=C(NCCN1CCC(n2c(=O)[nH]c3ccccc32)CC1)c1cc2cc(F)ccc2[nH]1 | 3.38 µM (active)
32 | O=C(C(Cc1cccc(C(F)(F)F)c1)NS(=O)(=O)c1cc(F)c2c(c1)CCNC2)N1CCCC1 (stereo not given) | 12 µM (active)
33 | COc1ccc2cc(-c3cc(-c4cc(Cl)cc(Cl)c4)nn3C(C)c3ccc(C(=O)NCCC(=O)O)cc3)ccc2c1 (stereo not given) | 10.7 µM (active)
34 | O=[N+]([O-])c1ccc(Oc2ccc(N=C=S)cc2)cc1 | 16.9 µM (active)
35 | C=CS(=O)(=O)O | inactive
36 | Cc1ccc(-c2cn3c4c(sc3n2)CCCC4)cc1 | 16.9 µM (active)
37 | C=Cc1ccccc1 | inactive
38 | Fc1ccc(-c2nc(-c3c(F)cccc3F)[nH]c2-c2ccncc2)cc1 | inactive
39 | CNCc1cc(-c2ccccc2F)n(S(=O)(=O)c2cccnc2)c1 | inactive
40 | CCC(C)c1ccc(NC(=O)Cn2cnc3c2c(=O)n(C)c(=O)n3C)cc1 (stereo not given) | 12 µM (active)
